SMILES strings stand for the structures. A number with no mark means an inactive call.

The first assay relates to Madurella mycetomatis MM55. The assay can be described thus: growth relative to untreated control; higher = less inhibition, active = 20 or less. Conditions: 25 µM. The protocol:
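Hyphal fragments of M. mycetomatis MM55 or F. senegalensis CBS197.79 in RPMI 1640/MOPS were exposed to each MMV COVID Box or Global Health Priority Box compound at 100 or 25 µM for 7 days at 37 °C. Viability was read with MTS (490 nm, M. mycetomatis) or resazurin (600 nm, F. senegalensis), background-corrected with a medium-only control and expressed as % growth relative to the untreated growth control. Inhibition of more than 80% was taken as growth inhibition.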
For the compound `COc1ccc(CCN2CCC(Nc3nc4ccccc4n3Cc3ccc(F)cc3)CC2)cc1`, the growth is 3.51% (active).

Turning to `CN(C)CCn1c(Nc2cc(Cl)cc(C(F)(F)F)c2)nc2cnc(NC3CCC3)cc21`, the growth was 80.9%.

Turning to `CC(C)=CC1C(C(=O)OCN2C(=O)C3=C(CCCC3)C2=O)C1(C)C` (stereo not given), the growth is 85.9%.

`CC(C)(C)Nc1cc2c(cn1)nc(Nc1cc(Cl)cc(C(F)(F)F)c1)n2C1CCNC1` (stereo not given): the growth was 8.45% (active).

For `O=C(NC(=O)c1c(F)cccc1F)Nc1ccc(Cl)c(Oc2ncc(C(F)(F)F)cc2Cl)c1`, the growth is 46.7%.

Take `CN1C(=O)C(C(=O)Nc2ccc(Cl)c(Cl)c2)C(=O)N(C)C1=O`: the growth is 56%.

Turning to `CC1(C)C(C=C(Cl)Cl)C1C(=O)OC(C#N)c1ccc(F)c(Oc2ccccc2)c1` (stereo not given), the growth was 115%.

Consider `CC1(C)C(C=C(Cl)Cl)C1C(=O)OCc1cccc(Oc2ccccc2)c1` (stereo not given), for which the growth was 78.1%.

Take `CCOP(=S)(OCC)Oc1nc(Cl)c(Cl)cc1Cl`: the growth was 142%.

With `CNC(=O)Oc1cccc2c1OC(C)(C)O2`, the growth was 95.6%.

`CNC(=O)c1cc(Cl)cc(C)c1NC(=O)c1cc(Br)nn1-c1ncccc1Cl`: the growth is 81.9%.

Take `CCOC(=O)CC(SP(=S)(OC)OC)C(=O)OCC` (stereo not given): the growth is 128%.

As for `CCN(CC)c1nc(C)cc(OP(=S)(OC)OC)n1`, the growth was 110%.

Regarding `CC(C)Nc1cc2c(cn1)nc(Nc1cc(Cl)cc(C(F)(F)F)c1)n2C1CCNC1` (stereo not given), the growth was 7.15% (active).

Regarding `COc1ccc(C[C@H]2NC[C@H](O)[C@H]2OC(C)=O)cc1`, the growth is 111%.

As for `COC(C)(C)CCCC(C)C/C=C/C(C)=C/C(=O)OC(C)C` (stereo not given), the growth is 47.7%.

Consider `CN/C(=N\[N+](=O)[O-])NCc1cnc(Cl)s1`, for which the growth is 112%.

For `Cc1c(COC(=O)[C@@H]2[C@H](C=C(Cl)C(F)(F)F)C2(C)C)cccc1-c1ccccc1`, the growth was 123%.

With `C[C@@H]1C[C@@H]([C@H](O)CC2CC(=O)NC(=O)C2)C(=O)[C@@H](C)C1`, the growth is 31.4%.

For `COP(=S)(OC)Oc1nc(Cl)c(Cl)cc1Cl`, the growth was 88.5%.

The assay is the same for the next values; noted with them: 100 µM.
As to `COc1ccc(CCN2CCC(Nc3nc4ccccc4n3Cc3ccc(F)cc3)CC2)cc1`, the growth was 4.43% (active).

Regarding `CN(C)CCn1c(Nc2cc(Cl)cc(C(F)(F)F)c2)nc2cnc(NC3CCC3)cc21`, the growth is 104%.

As for `CC(C)=CC1C(C(=O)OCN2C(=O)C3=C(CCCC3)C2=O)C1(C)C` (stereo not given), the growth is 127%.

For `CC(C)(C)Nc1cc2c(cn1)nc(Nc1cc(Cl)cc(C(F)(F)F)c1)n2C1CCNC1` (stereo not given), the growth is 7.09% (active).

For the compound `O=C(NC(=O)c1c(F)cccc1F)Nc1ccc(Cl)c(Oc2ncc(C(F)(F)F)cc2Cl)c1`, the growth was 149%.

For the compound `CN1C(=O)C(C(=O)Nc2ccc(Cl)c(Cl)c2)C(=O)N(C)C1=O`, the growth was 10.4% (active).

On to `CC1(C)C(C=C(Cl)Cl)C1C(=O)OC(C#N)c1ccc(F)c(Oc2ccccc2)c1` (stereo not given), for which the growth was 146%.

Regarding `CC1(C)C(C=C(Cl)Cl)C1C(=O)OCc1cccc(Oc2ccccc2)c1` (stereo not given), the growth was 151%.

Turning to `CCOP(=S)(OCC)Oc1nc(Cl)c(Cl)cc1Cl`, the growth was 111%.

Consider `CNC(=O)Oc1cccc2c1OC(C)(C)O2`, for which the growth is 129%.

On to `CNC(=O)c1cc(Cl)cc(C)c1NC(=O)c1cc(Br)nn1-c1ncccc1Cl`, for which the growth was 57%.

Consider `CCOC(=O)CC(SP(=S)(OC)OC)C(=O)OCC` (stereo not given), for which the growth is 131%.

Turning to `CCN(CC)c1nc(C)cc(OP(=S)(OC)OC)n1`, the growth is 99.4%.

As to `CC(C)Nc1cc2c(cn1)nc(Nc1cc(Cl)cc(C(F)(F)F)c1)n2C1CCNC1` (stereo not given), the growth was 6.36% (active).

On to `COc1ccc(C[C@H]2NC[C@H](O)[C@H]2OC(C)=O)cc1`, for which the growth was 3.35% (active).

Consider `COC(C)(C)CCCC(C)C/C=C/C(C)=C/C(=O)OC(C)C` (stereo not given), for which the growth was 105%.

For the compound `CN/C(=N\[N+](=O)[O-])NCc1cnc(Cl)s1`, the growth was 127%.

`Cc1c(COC(=O)[C@@H]2[C@H](C=C(Cl)C(F)(F)F)C2(C)C)cccc1-c1ccccc1`: the growth was 156%.

`C[C@@H]1C[C@@H]([C@H](O)CC2CC(=O)NC(=O)C2)C(=O)[C@@H](C)C1`: the growth is 3.56% (active).

`COP(=S)(OC)Oc1nc(Cl)c(Cl)cc1Cl`: the growth is 106%.

These data come from the supplement of paper PMC11172423.
